Growth data for 9 compounds are collected here from PubChem BioAssay (NCI).

Common to all, as to test: NCI-60 one-dose screen, 48 h (100 = growth as untreated, 0 = no growth, -100 = all killed)
One experiment concerns NCI-H23 lung. The settings on record: 10 µM unless noted.
In a further experiment the test system is NCI-H226 lung. The settings on record: 10 µM unless noted.
A further experiment has as its system NCI-H322M lung. The settings on record: 10 µM unless noted.
In a further experiment the test system is NCI-H460 lung. The settings on record: 10 µM unless noted.
For the next experiment, the system named is HOP-92 NSCLC. The settings on record: 10 µM.
The test system of another experiment is NCI-H522 lung. The settings on record: 10 µM.
The test system of a further experiment is A549/ATCC NSCLC. Conditions: 10 µM unless noted.
Another experiment concerns 786-0 renal. Conditions: 10 µM unless noted.
The next experiment concerns COLO 205 colon. The settings on record: 10 µM unless noted.
The test system of another experiment is DU-145 prostate. Conditions: 10 µM unless noted.
For the next experiment, the system named is K-562 leukemia. Conditions: 10 µM unless noted.
A further experiment concerns MALME-3M melanoma. The settings on record: 10 µM unless noted.
The subject of a further experiment is MDA-MB-231 breast. Conditions: 10 µM unless noted.
A further experiment has as its system RXF 393 renal. Conditions: 10 µM unless noted.
For another experiment, the system named is SF-268 CNS. The settings on record: 10 µM unless noted.
The next experiment has as its system SF-295 CNS. The settings on record: 10 µM unless noted.
The subject of another experiment is SF-539 CNS. Conditions: 10 µM unless noted.
For a further experiment, the system named is UACC-257 melanoma. Conditions: 10 µM unless noted.
In a further experiment the test system is M14 melanoma. Conditions: 10 µM unless noted.

Molecules are shown by their SMILES. About 83,000 compounds went through this panel and 20% of them were active in at least one assay; those are over-represented in the sample as a whole.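 Results are percent growth after 48 hours of single-concentration exposure. 100 means growth as in untreated cells, lower positive values show inhibition; negative values down to -100 show cell death.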 A number with no mark means an inactive call. Activity calls are given as the source filed them. How the source made its calls: active means growth percent below 10; inactive means the rest.

As to `CC(C)(C)C(=O)CCCCCCCC/C=C/CCCC(O)c1ccco1` (stereo unspecified), the growth in the experiment with NCI-H23 lung was 102%; with NCI-H226 lung, 112%; in the experiment with NCI-H322M lung, 95.5%; in the experiment with NCI-H460 lung it was 112%; in the experiment with HOP-92 NSCLC it was 79.1%; with NCI-H522 lung, 120%. Further, the growth in the experiment with A549/ATCC NSCLC is 108%; in the experiment on 786-0 renal it was 94.5%; with COLO 205 colon, 124%; in the experiment on DU-145 prostate, 102%; in the experiment on K-562 leukemia it was 82.4%; in the experiment with MALME-3M melanoma, 109%. The growth in the experiment with MDA-MB-231 breast was 102%; in the experiment with RXF 393 renal, 99.7%; with SF-268 CNS it was 106%; in the experiment on SF-295 CNS it was 105%; with SF-539 CNS, 97.3%; with UACC-257 melanoma it was 105%.

As for `[2H]c1nc(=Nc2cc(NC(=O)C=C)c(N(C)CCN(C)C)cc2OC)[nH]c(-c2cn(C([2H])([2H])[2H])c3ccccc23)c1[2H]`, the growth was 60.3% in the experiment on NCI-H23 lung; 75.2% with NCI-H226 lung; 2.1% (active) in the experiment with NCI-H322M lung; 57.3% with NCI-H460 lung; 22.9% in the experiment with HOP-92 NSCLC; 13.3% in the experiment with NCI-H522 lung. In addition, the growth was 40.6% in the experiment with A549/ATCC NSCLC; 48.7% in the experiment on 786-0 renal; 29.4% with COLO 205 colon; 45% in the experiment with DU-145 prostate; -18.3% (active) with K-562 leukemia; 8.26% (active) in the experiment with MALME-3M melanoma. Besides, the growth in the experiment with MDA-MB-231 breast is 54%; with RXF 393 renal it was 44.1%; in the experiment on SF-268 CNS, 51.2%; in the experiment on SF-295 CNS, 85.4%; in the experiment on SF-539 CNS it was 40.5%; with UACC-257 melanoma it was -2.01% (active). Besides, in the experiment on M14 melanoma, the growth was -52.7% (active).

As for `CCC(C)(C)c1ccc(OCCCCCCN2CCNCC2)cc1`, the growth is 60% in the experiment on NCI-H23 lung; 92.7% in the experiment on NCI-H226 lung; 76.1% with NCI-H322M lung; 17.7% with NCI-H460 lung; 51.3% in the experiment on HOP-92 NSCLC; 95.5% in the experiment on NCI-H522 lung. For the same compound, the growth in the experiment with A549/ATCC NSCLC was 53.5%; in the experiment on 786-0 renal, 59.5%; in the experiment with COLO 205 colon, -50% (active); in the experiment with DU-145 prostate, 49.3%; in the experiment on K-562 leukemia, -29% (active); with MALME-3M melanoma, 72%. Moreover, the growth in the experiment with MDA-MB-231 breast is 78.5%; in the experiment with RXF 393 renal it was 35.9%; with SF-268 CNS, 78.5%; with SF-295 CNS, 84.4%; in the experiment with SF-539 CNS it was 61.4%; in the experiment on UACC-257 melanoma it was 75.9%. Besides, the growth in the experiment with M14 melanoma is 65.5%.

In the case of `Brc1c(-c2ccncc2)nc2n1CCS2`, the growth with NCI-H23 lung was 113%; with NCI-H226 lung it was 93.4%; in the experiment on NCI-H322M lung, 107%; with NCI-H460 lung, 103%; in the experiment on HOP-92 NSCLC it was 73.9%; with NCI-H522 lung, 76.5%. Moreover, the growth is 94.1% in the experiment with A549/ATCC NSCLC; 26.3% in the experiment on 786-0 renal; 120% in the experiment with COLO 205 colon; 116% in the experiment with DU-145 prostate; 111% in the experiment with K-562 leukemia; 114% with MALME-3M melanoma. Moreover, the growth is 101% in the experiment with MDA-MB-231 breast; 84.6% with RXF 393 renal; 107% in the experiment on SF-268 CNS; 102% in the experiment on SF-295 CNS; 119% with SF-539 CNS; 91.1% in the experiment on UACC-257 melanoma.

Turning to `COC(=O)/C(Br)=C/c1c[nH]c2ccc(Br)cc12`, the growth with NCI-H23 lung is 98.9%; in the experiment on NCI-H226 lung, 90.9%; in the experiment with NCI-H322M lung it was 100%; with NCI-H460 lung, 112%; in the experiment on HOP-92 NSCLC, 41.6%; with NCI-H522 lung it was 63.9%. The growth in the experiment with A549/ATCC NSCLC was 89.9%; in the experiment with 786-0 renal, 55%; with COLO 205 colon it was 95.8%; with DU-145 prostate, 104%; with K-562 leukemia, 74.7%; in the experiment on MALME-3M melanoma, 95.2%. The growth is 80.9% in the experiment with MDA-MB-231 breast; 32.6% in the experiment with RXF 393 renal; 97.7% in the experiment with SF-268 CNS; 64% in the experiment on SF-295 CNS; 95% in the experiment on SF-539 CNS; 88% with UACC-257 melanoma.

Take `O=C(Nc1ccc(Cl)cn1)C1(c2ccccc2)CCCCC1`: the growth was 114% with NCI-H23 lung; 103% in the experiment on NCI-H226 lung; 119% in the experiment with NCI-H322M lung; 102% in the experiment on NCI-H460 lung; 60.7% in the experiment with HOP-92 NSCLC; 140% in the experiment on NCI-H522 lung. Besides, the growth in the experiment on A549/ATCC NSCLC is 110%; in the experiment with 786-0 renal, 97.5%; with COLO 205 colon, 103%; with DU-145 prostate, 86.5%; in the experiment with K-562 leukemia, 67.1%; with MALME-3M melanoma, 112%. Moreover, the growth with MDA-MB-231 breast is 87.7%; in the experiment on RXF 393 renal it was -1.25% (active); in the experiment with SF-268 CNS, 108%; in the experiment on SF-295 CNS, 110%; in the experiment with SF-539 CNS, 96.7%; in the experiment with UACC-257 melanoma, 109%.

`O=C1N/C(=N\c2nnc(-c3ccc(O)cc3)s2)S/C1=C\c1ccccc1O`: the growth in the experiment with NCI-H23 lung was 95.2%; in the experiment with NCI-H226 lung, 99.6%; in the experiment on NCI-H322M lung, 91.9%; in the experiment with NCI-H460 lung, 102%; with HOP-92 NSCLC, 81.7%; in the experiment on NCI-H522 lung it was 93.6%. In addition, the growth in the experiment on A549/ATCC NSCLC was 103%; in the experiment with 786-0 renal it was 97.5%; in the experiment with COLO 205 colon, 114%; in the experiment on DU-145 prostate it was 95.2%; in the experiment on K-562 leukemia, 103%; in the experiment with MALME-3M melanoma it was 82.8%. Moreover, the growth in the experiment with MDA-MB-231 breast is 99.4%; with RXF 393 renal it was 113%; with SF-268 CNS, 90.7%; in the experiment on SF-295 CNS, 94%; with SF-539 CNS it was 101%; with UACC-257 melanoma, 102%. Also, the growth in the experiment with M14 melanoma was 91.1%.

For the compound `Clc1ccc(N/N=C(\c2ccccc2)c2ccccn2)nc1`, the growth in the experiment on NCI-H23 lung is 19.2%; with NCI-H226 lung, 5.46% (active); with NCI-H322M lung, 16.3%; in the experiment with NCI-H460 lung, 1.31% (active); with HOP-92 NSCLC, 31.3%; in the experiment on NCI-H522 lung, 1.35% (active). The growth in the experiment on A549/ATCC NSCLC was 3.53% (active); in the experiment with 786-0 renal it was 12.7%; with COLO 205 colon it was 15.9%; in the experiment with DU-145 prostate, 22.7%; with K-562 leukemia, 7.96% (active); with MALME-3M melanoma, 20%. For the same compound, the growth in the experiment on MDA-MB-231 breast was 37%; in the experiment on RXF 393 renal, 24.6%; in the experiment with SF-268 CNS it was 10.5%; with SF-295 CNS, 1.66% (active); with SF-539 CNS, -0.842% (active); in the experiment on UACC-257 melanoma, -7.64% (active). Besides, the growth in the experiment on M14 melanoma was -6.53% (active).

Turning to `Cc1ccnc2c(NC(C)CCCN)cc(O)c(O)c12` (stereo unspecified), the growth with NCI-H23 lung was 40.4%; with NCI-H226 lung, 111%; with NCI-H322M lung, 75.3%; with NCI-H460 lung it was 115%; with HOP-92 NSCLC, 47.6%; with NCI-H522 lung, 12.6%. Besides, the growth with A549/ATCC NSCLC was 94.7%; with 786-0 renal, 95.1%; in the experiment on COLO 205 colon it was 77.8%; in the experiment on DU-145 prostate, 80.3%; in the experiment with K-562 leukemia it was 80.3%; in the experiment on MALME-3M melanoma, 123%. Besides, the growth in the experiment with MDA-MB-231 breast was 75.2%; in the experiment on RXF 393 renal, 96.2%; in the experiment with SF-268 CNS it was 108%; in the experiment on SF-295 CNS, 104%; in the experiment with SF-539 CNS, 79.8%; with UACC-257 melanoma it was 97.2%.
